# Screening data: PubChem BioAssay, National Center for Advancing Translational Sciences (NCATS)
# Hits are enriched below; roughly 21% of the tested compounds scored in any of these assays.
# Shiga inhibitor: blocks Shiga toxin action in Vero cells; Vero cells, Shiga toxin protein synthesis inhibition reporter; inhibition, % at 38.7 µM; 290,000 compounds, 9.2% hits; in the data active = inhibition mostly above about 28%, no sharp cut-off; inactive = mostly below about 43%; note: 0% is about no effect
# NS1 function inh: influenza NS1 inhibition | AID 2326 | 270,000 compounds, 0.4% hits | Potency, µM (doses to about 46.1 µM), for the others: top-dose activity, positive = more growth; calls by dose curve; note: potency is the fitted concentration of half-maximal effect; actives are rising curves; nearly all actives have a fitted effect of over 50% in size
#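 Growth recovery, yeast-based: influenza A NS1 expressed in S. cerevisiae causes slow growth, and suppressors are detected by OD600. The parent strain without NS1 is used as positive control.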
# Pf growth 48h: inhibits P. falciparum growth in the first generation, 48 h. P. falciparum luciferase growth in erythrocytes, 48 h. Potency, µM (series often up to 28.7 µM), for the others: at the top dose activity change, negative = inhibition, most hits filed as inhibitors. 310,000 compounds, 5.9% hits. AID 504832; note: potency is the fitted concentration of half-maximal effect; % is set by controls: 0 for no effect and ±100 for the full control effect
#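 Luciferase-expressing parasites in RBCs, 2% Hct / 0.1% parasitemia final; RPMI 1640 + 0.5% Albumax; 37 C, 5% CO2, one generation; luminescence read-out, lower signal = inhibition.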
# CHX counter: counter-screen for Shiga toxin inhibitors: cycloheximide protein synthesis inhibition | cell reporter, cycloheximide protein synthesis inhibition counterscreen | AID 2314 | 300,000 compounds, 12% hits | max response, %; in the data active = max response mostly above about 13%, no sharp cut-off; inactive = mostly below about 14%; note: read at 38.3 µM for the half of the compounds with a filed dose; 0% is about no effect
# Pf growth 96h: inhibits malaria parasite growth, 96 h; Potency, µM (doses to about 28.7 µM), without a hit: top-dose activity change, negative = inhibition, hits mostly inhibitors; 320,000 compounds, 6.9% hits; AID 504834; P. falciparum luciferase reporter growth, 96 h; note: potency is the fitted concentration of half-maximal effect; % is set by controls: 0 for no effect and ±100 for the full control effect
#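 Two parasite generations (96 h, 37 C, 5% CO2) of compound exposure in infected erythrocytes (0.05% parasitemia, 2% hematocrit). Luciferase-reporter P. falciparum; decreased luminescence indicates inhibited growth, aimed at apicoplast-acting delayed death.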
# * = called active by the depositor; i = inactive; ? = inconclusive; / = no result shown; [ ] = remark or other dose. Unless noted, calls come from the whole dose curve; as a rule, active = well fitted inhibition curve with a large enough effect; inconclusive = small, poorly fitted or top-dose-only effect, or another doubt; inactive = no such curve, though single readings can be large or run the other way.
SMILES,Shiga inhibitor,NS1 function inh,Pf growth 48h,CHX counter,Pf growth 96h
Cc1ccc(NC(=O)c2ccc(F)cc2)nc1,-2,1%,-9%,2,5.2µM*
CCOC(=O)C1CCCN(C(=O)c2ccc(Cn3c(=S)[nH]c4cc(C(=O)OC)ccc4c3=O)cc2)C1 (configuration not stated),43,/,?,14,12µM*
O=S(=O)(Cc1cc(NCc2ccccc2)nc(-c2ccccn2)n1)c1ccccc1,-10,/,?,4,8.3µM*
COc1cc(Cl)ccc1OCc1cc(C(=O)N(C)Cc2cccc3cnccc23)no1,70*,-67%,?,61*,8%
O=C(COc1cc(Cl)ccc1Cl)N1CCNC1=O,/,/,?,/,23%
COc1ccccc1CCC(=O)N1CCN(S(=O)(=O)c2cc(C(F)(F)F)ccc2Cl)CC1,/,/,?,/,3.7µM*
CCOc1cc2c3c(c1)C1(C(=O)N3C(C)(C)CC2C)C(C#N)=C(N)N2C(=C1C#N)Nc1ccccc12 (configuration not stated),19,?,3.3µM*,-3,?
O=C(O)c1ccc(N2CCCCS2(=O)=O)cc1,11,5%,13%,-3,8%
COc1ccc(CNCC(O)(c2ccc(Cl)cc2)c2ccc(Cl)cc2)cc1OC,-22,-7%,2.1µM*,-4,1.5µM*
CCC(=O)N(Cc1ccco1)c1nc(-c2ccc(OC)cc2)cs1,45,6%,-27%,-2,?
CC1(C(=O)Nc2ccc3c(c2)OCCO3)CC1(Cl)Cl (configuration not stated),42*,6%,31%,23*,?
CCN(Cc1ccccc1)C(c1ccccn1)c1nnnn1C1CCCCC1 (configuration not stated),-21,6%,12µM*,-3,-32%
CCCCN(C(=O)Cn1ncc(Cl)c(Cl)c1=O)c1c(N)n(CC(C)C)c(=O)[nH]c1=O,-3,3%,0%,-2,-22%
Cc1cccc(S(=O)(=O)NC(Cc2c[nH]c3ccccc23)C(=O)O)c1 (configuration not stated),-11,0%,11%,1,17%
CCOc1ccc2nc(N3C(=O)CNC3=S)sc2c1,46*,-38%,-21%,35*,?
CCC(=O)Nc1cc(C(=O)OCC(=O)c2ccccc2Cl)ccc1C,106*,11%,84%,45*,34%
O=C(Nc1nnc2n1CCS2)c1ccc(Br)o1,-9,14%,-3%,1,3%
C=CCNc1nc(-c2ccccn2)nnc1-c1ccccc1,4,-171%,/,-3,1.7µM*
CCOC(=O)N1CCC(NC(=O)c2cc(S(=O)(=O)N3CCCCC3)ccc2F)CC1,-10,/,?,8,?
Cc1ccc(-n2nc3c(=O)n(CCCC(=O)NCc4ccc(F)cc4)nc(C)c3c2C)cc1,-8,-2%,8.3µM*,7,13%
COC(=O)[C@@H]1[C@@H](C#N)C2(c3ccccc3-c3ccccc32)N(c2ccc(Cl)cc2)N1C#N,47*,-16%,-20%,12*,-5%
Oc1ccccc1N1CCN(c2ncnc3scc(-c4ccccc4)c23)CC1,-5,-4%,5.9µM*,-3,5.2µM*
C=CCn1c(-c2ccc(Cl)cc2)c[nH]c1=S,-4,1%,33%,-1,-4%
COc1cc(OC)c(N2CC34C=CC(O3)C(C(=O)O)C4C2=O)cc1Cl (configuration not stated),23,6%,-4%,-4,/
CC(c1ccccc1)N1CCn2c(nc3cc(NC(=O)NC4CCCCC4)ccc32)C1 (configuration not stated),3,6%,/,7,?
SMILES,Shiga inhibitor,NS1 function inh,Pf growth 48h,CHX counter,Pf growth 96h
COc1cc(C(=O)OCC(=O)N2CCCCC2C)cc(NC(=O)c2cccs2)c1OC (configuration not stated),11,/,0.12µM*,2,?
CCc1nnc(NC(=O)c2ccncc2)s1,12,-3%,36%,-4,38%
O=C(CCN1C(=O)C2CC=CCC2C1=O)Nc1cccc(Cl)c1 (configuration not stated),12,3%,17%,2,9%
O=C(c1cc(-c2cccs2)nc2ccccc12)N1CCN(c2ccccc2O)CC1,91,/,?,19*,?
CCOC(=O)C1CCCN(c2ncnc3c2cnn3-c2ccc(OC)cc2)C1 (configuration not stated),70*,-56%,101%,35*,?
OCCn1cnc2c(SCc3ccccc3)ncnc21,/,0%,/,/,/
CCCOC(=O)/C(C)=N\NC(=O)c1ccco1,154*,-9%,/,64*,-36%
CCC(=NC1CC1)c1c(O)n(C2CCCCC2)c(=O)[nH]c1=O,13,-18%,?,10,?
CC(CNC(=O)c1ccc(OC2CCN(Cc3ccccn3)CC2)cc1)Oc1cccnc1 (configuration not stated),15,16%,-18%,-2,-9%
S=C(NNc1ccc2ccccc2c1)NC1CCCCC1,61*,-13%,-1%,49*,-4%
Cc1csc(NC(=O)c2c(-c3c(F)cccc3Cl)noc2C)n1,/,/,12µM*,/,?
CCCC[C@H](NC(=O)[C@@H]1CCCN1C(=O)[C@H]1CCCN1C(=O)[C@H](Cc1ccccc1)NC(=O)[C@@H](Cc1c[nH]c2ccccc12)NC(=O)[C@H](C)NC(=O)[C@H](CCCN=C(N)N)NC(=O)OC(C)(C)C)C(N)=O,34,/,/,-1,/
CC(C)OC(=O)CSc1ncnc2c1cnn2-c1ccccc1,-4,-9%,/,1,87%
COc1ccc(NC(=S)NNc2ccc(C(=O)O)cc2)cc1,38,8%,50%,42*,72%
Cc1ccccc1CSc1nnc(-c2ccccn2)n1C,90*,-9%,47%,26*,83%
COc1ccc2ccc(C(C)(C(C)=O)C(=O)OC(C)C)cc2c1 (configuration not stated),/,/,-5%,/,?
Cc1ccn2cc(C(=O)Nc3ccc4c(c3)OCCO4)nc2c1,60*,-65%,173%,40*,-41%
Cc1ccc(CNC(=O)C2CC(c3ccccc3F)=NO2)cc1 (configuration not stated),-7,-6%,51%,-3,50%
CC(=O)c1ccc(-c2ccc(C(=O)N3CCCc4ccccc43)o2)cc1,142,/,-26%,27*,-11%
CCOC(=O)N1CCN(C(=O)Cc2cccc3ccccc23)CC1,-3,-2%,17%,1,-25%
Cc1cnc(CN2CCc3c([nH]c4ccccc34)C2CC(C)C)[nH]1 (configuration not stated),-20,4%,13µM*,1,-1%
C=CCNS(=O)(=O)c1ccc(OCC(=O)OCC)cc1,-11,2%,2%,-3,2.3µM*
CCN(CC)S(=O)(=O)c1cccc(-c2nnc(SCC(=O)c3ccc(Cl)s3)n2C)c1,-3,-3%,13µM*,2,58%
O=S(=O)(c1ccc(SCc2ccccc2F)nc1)N1CCCC1,/,/,-18%,/,-11%
COC(=O)/C(=C1/Oc2ccc(C(C)(C)C)cc2S1)C(F)(F)F,10,-9%,57%,50*,?
CCCCNCc1cc(OCC)c(OCC)cc1Br,3,0%,-18%,-9,18%
COc1ccc(CCN2CCCC(CN(C)C(=O)c3ccoc3C)C2)cc1 (configuration not stated),40*,-7%,-7%,32*,?
CCOC(=O)N1CCN(C(=O)CN(C)S(=O)(=O)c2ccc(F)cc2)CC1,7,-2%,34%,5,9%
COc1ccc(Cl)cc1NC(=O)C1(c2cccs2)CCOCC1,-10,/,0%,-3,?
Clc1cc2cccnc2c2ncccc12,/,/,12µM*,/,12µM*
